# Source: PubChem BioAssay
# A selection: hits, their analogues and other compounds. The true share with any hit is near 2.5%.
# p97 inhibitor: human p97 ATPase inhibition; recombinant p97 ATPase, Kinase-Glo ATP luminescence, 3 h; inhibition, % at 8 µM; hit rate 0.42% among 220,000; in the data active = inhibition above about 15%
# HDAC3 inhib: blocks human histone deacetylase 3; O15379; recombinant HDAC3, fluorogenic peptide/trypsin coupled, fluorescence; inhibition, % at 8.3 µM; hit rate 0.15% among 320,000; AID 2718; in the data active = inhibition above about 26%, passing the limit was not always enough; inconclusive = no clear call, values can overlap the other calls
# G6PDH counter: counter-screen for G6PDH assay hits: L. mesenteroides G6PDH inhibition. Purified L. mesenteroides G6PDH, diaphorase/resazurin coupled fluorescence, 45 min. inhibition, % at 5 µM. hit rate 0.12% among 200,000. AID 1020; in the data active = inhibition above about 50%
# PfM18AAP inh-1: PfM18AAP enzyme inhibition; recombinant PfM18AAP, H-Glu-NHMec fluorogenic cleavage; inhibition, % at 7.35 µM; hit rate 1.2% among 290,000; AID 1822;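 active = inhibition above the campaign mean inhibition over all tested compounds plus 3 SD, cut at about 28% in these data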
# SUMO HTRF inh: SUMOylation inhibition. AID 2006. HTRF SUMOylation assay, SAE1/SAE2 + UBC9, in vitro. inhibition, % at 35 µM. hit rate 0.36% among 290,000; in the data active = inhibition above about 50%, passing the limit was not always enough; inconclusive = no clear call, values can overlap the other calls
# PHOSPHO1 inh: PHOSPHO1 (human) inhibition; recombinant PHOSPHO1, absorbance phosphatase assay; AID 1565; Q8TCT1; inhibition, % at 13.3 µM; hit rate 1.1% among 290,000; in the data active = inhibition above about 60%
# Target sequence (Q8TCT1 whole entry, looked up): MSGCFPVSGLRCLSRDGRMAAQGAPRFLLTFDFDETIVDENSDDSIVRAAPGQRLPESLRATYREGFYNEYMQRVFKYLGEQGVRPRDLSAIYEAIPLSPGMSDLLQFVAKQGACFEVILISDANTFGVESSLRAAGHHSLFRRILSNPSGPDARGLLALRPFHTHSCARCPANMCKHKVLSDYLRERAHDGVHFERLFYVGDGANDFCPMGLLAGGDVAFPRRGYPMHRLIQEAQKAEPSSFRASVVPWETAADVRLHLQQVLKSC
# PfM18AAP inh-2: confirmation of Plasmodium falciparum M18 aspartyl aminopeptidase inhibitors. shares compounds with PfM18AAP inh-1. recombinant PfM18AAP, H-Glu-NHMec fluorogenic cleavage. inhibition, % at 7.35 µM. hit rate 28% among 2,400;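 active = mean inhibition over replicate wells above the hit cutoff set for the earlier primary screen, cut at about 29% in these data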
# CTSL1 confirm: counter-screen for PFM18AAP inhibitors: confirmation of human cathepsin L inhibitors; shares compounds with PfM18AAP inh-1; inhibition, % at 5.96 µM; AID 2178; 2,400 tested, under 10 active; purified cathepsin L1, Z-Leu-Arg-MCA fluorescence;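 active = average inhibition across replicates above the hit cutoff set in the earlier primary screen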
# Target sequence (P07711 whole entry, looked up): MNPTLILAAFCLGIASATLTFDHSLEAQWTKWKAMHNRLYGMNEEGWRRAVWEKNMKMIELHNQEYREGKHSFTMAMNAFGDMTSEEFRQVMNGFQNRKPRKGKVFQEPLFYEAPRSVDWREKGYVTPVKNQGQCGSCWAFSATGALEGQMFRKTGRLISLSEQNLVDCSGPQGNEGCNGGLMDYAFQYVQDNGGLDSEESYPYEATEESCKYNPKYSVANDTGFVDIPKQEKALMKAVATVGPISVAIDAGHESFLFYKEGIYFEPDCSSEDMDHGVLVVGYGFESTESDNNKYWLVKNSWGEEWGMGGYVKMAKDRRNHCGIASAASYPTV
# A number is an active result; i = inactive; ? = inconclusive; nt = no result given.
SMILES,p97 inhibitor,HDAC3 inhib,G6PDH counter,PfM18AAP inh-1,SUMO HTRF inh,PHOSPHO1 inh,PfM18AAP inh-2,CTSL1 confirm
Nc1nc(-c2ccc(-n3nncc3-c3ccco3)cc2)cs1,i,i,nt,i,i,i,nt,nt
Cc1ccc(C)c(NC(=O)NNC(=O)c2cc3occc3[nH]2)c1,nt,i,nt,49,i,i,29,i
Cc1cc(C)c(/C=N/NC(=O)c2nnn(-c3nonc3N)c2CN2CCC(C)CC2)c(C)c1,nt,i,nt,i,i,i,nt,nt
O=C(c1csc2c1CCCC2)N1CCN(c2ncccn2)CC1,i,i,i,i,i,i,nt,nt
O=C1NC(c2ccc(Cl)c([N+](=O)[O-])c2)Nc2ccccc21 (centres undefined),i,nt,i,i,i,i,nt,nt
O=[N+]([O-])c1ccc(N2CCCCC2)cc1N1CCOCC1,i,i,i,i,i,i,nt,nt
O=C1c2ccccc2C(=O)N1c1ncn[nH]1,i,i,nt,44,i,i,i,i
Nc1nc(Sc2ccc(C(F)(F)F)cc2[N+](=O)[O-])n[nH]1,i,i,i,63,i,i,56,i
C=CCn1c2ccccc2c2n[nH]c(=S)nc21,nt,i,nt,40,i,i,i,i
COc1ccc(N2C(=O)C(Cl)=C(Nc3ccccc3OC)C2=O)cc1,i,i,i,i,i,i,nt,nt
CCCCn1c(N)c(N(CCOC)C(=O)COC(=O)CCOc2ccccc2C)c(=O)[nH]c1=O,nt,i,nt,nt,nt,nt,nt,nt
Cc1ccc(S(=O)(=O)N2CCOCC2)cc1NC(=O)Cn1nc(C)c([N+](=O)[O-])c1C,nt,i,nt,nt,nt,nt,nt,nt
S=c1[nH]nc(COc2ccccc2)n1/N=C/c1ccccc1Br,nt,i,nt,35,i,i,i,i
Cc1n[nH]c(=S)n(NC(=O)CC(=O)Nn2c(=S)[nH]nc(C)c2=O)c1=O,i,i,i,42,i,i,i,i
COc1ccc(CCNC(=O)CCc2cc(OC)c(OC)c(OC)c2)cc1OC,nt,i,nt,i,i,i,nt,nt
Cc1cc(C)nc(SCNC(=O)c2ccc(Cl)cc2)n1,i,i,i,51,i,i,i,i
S=c1[nH]c(-c2ccccc2)cn1/N=C/c1cccnc1,i,i,nt,62,i,i,57,i
Cc1ccc(OCC(=O)NC(=S)Nc2ccc(Br)cn2)cc1C,i,i,i,i,i,i,nt,nt
COC(=O)c1ccccc1NC(=O)C/C(C)=N/NC(=O)CC#N,i,i,i,38,i,i,i,i
FC(F)(F)c1cnc(Sc2ncn[nH]2)c(Cl)c1,i,i,i,92,i,i,83,i
O=C(Cc1ccccc1)NCCSCc1ccco1,i,i,i,i,i,i,nt,nt
Cc1c(Cl)cccc1NC(=O)Nn1cnnc1,nt,i,nt,82,i,i,65,i
CC(C)Cc1nnc(NC(=O)C2=COCCO2)s1,nt,i,nt,nt,nt,nt,nt,nt
O=C(CSc1ncn[nH]1)Nc1ncc(C(F)(F)F)cc1Cl,i,i,i,84,i,i,74,i
O=C(NCc1nc(-c2ccc(C(F)(F)F)cc2)no1)Nc1cc(Cl)cc(Cl)c1,i,i,nt,i,i,i,nt,nt
SMILES,p97 inhibitor,HDAC3 inhib,G6PDH counter,PfM18AAP inh-1,SUMO HTRF inh,PHOSPHO1 inh,PfM18AAP inh-2,CTSL1 confirm
CCOc1ccc(CCNC(=O)CN2C(=O)NC3(CCCC3)C2=O)cc1OCC,nt,i,nt,i,i,i,nt,nt
Cc1ccc(C(=O)N/N=C\c2ccc([N+](=O)[O-])o2)cn1,i,i,nt,34,i,i,i,i
COc1c(Cl)cc(Cl)cc1/C=N/NC(=O)c1nnn(-c2nonc2N)c1CN1CCC(C)CC1,nt,i,nt,i,i,i,nt,nt
CN1CCN(C(=S)NC(=O)c2ccc(S(=O)(=O)N3CCOCC3)cc2)CC1,i,i,i,45,i,i,i,i
COc1ccccc1C(=O)N/C(=C/c1ccc2c(c1)OCO2)C(=O)Nc1ccc(C(=O)O)cc1,nt,i,nt,i,i,i,nt,nt
Cc1cccc(NC(=S)NCCc2ccccc2)n1,i,i,i,38,i,i,i,i
O=C(Cc1csc(N2CCOCC2)n1)N/N=C/c1ccc(O)c(O)c1O,i,nt,i,47,93,i,i,i
CCC(=O)n1nc(NCc2ccc(OC)c(OC)c2)nc1NCc1ccc(OC)c(OC)c1,i,i,i,38,i,i,i,i
Cc1cc(Nc2nc3ccccc3nc2Cl)n(-c2ccccc2)n1,i,i,i,i,i,i,nt,nt
C=CCN1C(=O)C2(NC(=O)c3ccccc3N2)c2ccccc21 (centres undefined),i,i,i,i,i,i,nt,nt
COc1ccc(-c2nc3ncccc3o2)cc1NC(=O)c1ccco1,nt,i,nt,i,i,i,nt,nt
c1csc(-c2nn3c(Cn4nnc5ccccc54)nnc3s2)c1,i,i,i,i,i,i,nt,nt
O=C(Cn1nnc(-c2cccs2)n1)NCc1ccccc1,i,i,i,i,i,i,nt,nt
Cc1n[nH]c(=S)n(NC(=O)/C=C/C(=O)Nn2c(=S)[nH]nc(C)c2=O)c1=O,i,nt,i,35,99,i,i,i
CCOc1ccc(C(c2c(C)[nH][nH]c2=O)c2c(C)[nH][nH]c2=O)cc1OC,i,i,i,i,i,i,nt,nt
CN1CCN(C(=S)C(=O)Nc2ccc(Br)cc2)CC1,i,i,i,55,i,i,i,i
Oc1c(Br)cccc1/C=N/c1ncn[nH]1,nt,i,nt,63,i,i,55,i
COc1ccc(S(=O)(=O)c2c(O)cc(C)c(NS(=O)(=O)c3ccccc3)c2C)cc1,nt,i,nt,i,i,i,nt,nt
Cc1ccc(C)c(C(=O)CSc2n[nH]c(C)n2)c1,i,i,i,i,i,i,nt,nt
Cc1ccc(C(C)C)cc1NC(=O)Nc1ccc([N+](=O)[O-])cc1,i,i,nt,i,i,i,nt,nt
Nc1nc(-c2cc(O)ccc2[N+](=O)[O-])cc(-c2ccccc2)c1[N+](=O)[O-],nt,i,nt,46,98,i,i,i
CCOC(=O)C1CCCN(c2nc3ccccc3nc2C(C#N)C(=O)OCC)C1 (centres undefined),i,i,i,i,i,i,nt,nt
CCc1nnc(N/N=C/c2ccc(N3CCC(C)CC3)c([N+](=O)[O-])c2)n1N,i,i,i,48,i,i,i,i
CC1CCCC(C)N1C(=O)COC(=O)c1ccc2ccccc2n1 (centres undefined),nt,i,nt,nt,nt,nt,nt,nt
CC1(C)Cc2c(c(N3CCOCC3)nc3sc(C(=O)Nc4cccc(Cl)c4)c(N)c23)CO1,nt,i,nt,41,i,i,i,i
SMILES,p97 inhibitor,HDAC3 inhib,G6PDH counter,PfM18AAP inh-1,SUMO HTRF inh,PHOSPHO1 inh,PfM18AAP inh-2,CTSL1 confirm
C=CCN(C(=O)CNS(=O)(=O)c1ccccc1)C(C(=O)NCCOC)c1cccnc1 (centres undefined),nt,i,nt,i,i,i,nt,nt
CCc1ccc(NC(=S)NC(=O)c2c(-c3ccccc3Cl)noc2C)cc1,i,i,nt,i,i,i,nt,nt
CCC(=O)Nc1nnc(/C=C/c2ccc(OC)cc2)s1,i,i,nt,i,i,i,nt,nt
CCOC(=O)c1c(CN(C)C)n(-c2ccc(C)cc2)c2cc(Br)c(O)cc12,i,i,i,38,i,i,i,i
Cc1ccc(CNc2ccc3c(c2)ncn3C(C)(C)C)cc1,i,nt,i,33,i,i,i,i
O=C(O)/C=C/c1cn(-c2ccccc2)nc1-c1ccccc1,nt,i,nt,i,i,i,nt,nt
O=c1nc(N/N=C/C=C/c2ccccc2)cn[nH]1,i,i,nt,41,i,i,i,i
O=C(Nc1ccc(F)c(Cl)c1)Nn1cnnc1,nt,i,nt,76,i,i,60,i
O=C(CN1C(=O)NC2(CCCCCC2)C1=O)NCc1ccccc1,nt,i,nt,nt,nt,nt,nt,nt
Cc1ccc(C)c(C(=O)CCC(=O)Nc2ccc(N3CCN(C)CC3)cc2C)c1,nt,i,nt,nt,nt,nt,nt,nt
